Compounds with a hit are over-represented: about 31% of the library has one in this group of screens.
CYP2C19 inh = inhibitors of human CYP2C19 | P33261 | CYP2C19 Supersomes, luciferin-H EGE luminescence, 30 min | inhibition, % at 5 µM | 21% of 96,000 active | AID 778;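 active = CYP2C19 inhibition above a set limit at 5 µM in the primary screen, cut at about 50% in these data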
Target sequence (P33261 whole entry, looked up): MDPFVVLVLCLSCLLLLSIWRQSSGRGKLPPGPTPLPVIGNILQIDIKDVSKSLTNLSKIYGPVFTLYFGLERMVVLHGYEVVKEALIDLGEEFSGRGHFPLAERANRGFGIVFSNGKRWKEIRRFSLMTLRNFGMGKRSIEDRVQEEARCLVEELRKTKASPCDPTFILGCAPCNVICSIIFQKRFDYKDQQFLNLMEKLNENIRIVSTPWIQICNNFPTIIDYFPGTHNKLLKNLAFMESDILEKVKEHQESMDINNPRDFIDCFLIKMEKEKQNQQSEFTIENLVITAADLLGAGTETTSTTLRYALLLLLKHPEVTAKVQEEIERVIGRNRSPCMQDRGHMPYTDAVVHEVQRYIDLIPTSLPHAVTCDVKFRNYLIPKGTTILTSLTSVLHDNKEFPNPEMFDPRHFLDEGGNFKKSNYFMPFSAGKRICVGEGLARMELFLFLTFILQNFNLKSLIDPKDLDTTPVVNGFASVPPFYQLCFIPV
CYP2C9 act = activators of human CYP2C9. P11712. recombinant CYP2C9, luciferin-H conversion, luminescence; hits give high values; factor 1 = untreated enzyme, 0 = blocked. activation factor at 5 µM. 1.4% of 96,000 active. AID 1024;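 active = activation factor of 2 or more for CYP2C9 at a 5 µM dose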
CYP2C9 inh = blocks human cytochrome P450 2C9. CYP2C9 Supersomes, luciferin-H conversion, luminescence. P11712. AID 777. inhibition, % at 5 µM. 20% of 96,000 active;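 active = blocking of liver enzyme CYP2C9 beyond about 50% at 5 µM, limit read from the data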
CYP2C19 activ = activators of human cytochrome P450 2C19. 96,000 tested, under 10 active. AID 1025. recombinant CYP2C19, luciferin-H EGE luminescence; hits give high values; 0 = fully inhibited enzyme, 1 = untreated enzyme. activation factor at 5 µM. P33261;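 active = activation factor of at least 2 at 5 µM in the primary screen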
Of the large screens only hits and unclear results are named; the others gave an inactive call.

COc1ccc(-n2nc3c(c2NC(=O)C2CCCC2)CS(=O)C3)cc1 (stereo not given)	none
Cc1c(N(C(=O)Nc2ccccc2)C2=NCC(C)S2)c(=O)n(-c2ccccc2)n1C (stereo not given)	CYP2C9 inh 74
CCn1cc(C(=O)NC2CC3CCC2C3)c(=O)c2ccc(C)nc21 (stereo not given)	none
COCCn1c(SCC(=O)c2ccc(CNC(C)=O)o2)nc2ccccc2c1=O	none
Cc1ccc(OCCNC(=O)c2ccco2)cc1C	none
COc1ccc(OC(=O)c2cc(S(=O)(=O)N3CCCC3)ccc2Cl)cc1	none
c1ccc(-n2nnnc2-n2nnc3ccccc32)cc1	CYP2C19 inh 94
CCCc1nc(SC2CCCC2)c2c(=O)n(C)c(=O)n(C)c2n1	none
Cc1nnc(SCc2ccc3c(c2)OCO3)s1	CYP2C19 inh 69.4, CYP2C9 inh 54.7
CCOC(=O)C(Oc1ccc2c(-c3ccc(OC)cc3)cc(=O)oc2c1C)c1ccccc1 (stereo not given)	CYP2C9 inh 78.2
COc1ccc(OC)c(S(=O)(=O)N(C)CC(=O)O)c1	none
Cc1ccc2c3c(c(SCC(=O)Nc4nccs4)nc2c1)CCCC3	none
COc1ccc(/C=c2/sc3n(c2=O)NC2(c4ccccc4)N(C)C(=O)N(C)C2(c2ccccc2)N=3)cc1 (stereo not given)	CYP2C9 inh 60
CCCOC(=O)C(C)n1cnc2sc(C)c(C)c2c1=O (stereo not given)	CYP2C19 inh 70, CYP2C9 inh 56
COc1ccc(CCN2C(=O)C(O)=C(C(C)=O)C2c2ccccc2OC)cc1OC (stereo not given)	none
COc1cc2c(cc1OC)CN(C(C)C(=O)N1CCc3ccccc31)CC2 (stereo not given)	none
CCOc1ccc(N2C(=O)CC(NCCc3ccncc3)C2=O)cc1 (stereo not given)	CYP2C19 inh 52.0
CSC1=C(C#N)C(C)C2=C(CC(C)(C)CC2=O)N1 (stereo not given)	none
O=C(Oc1cccc(Nc2ncnc3ccccc23)c1)c1ccccc1Cl	CYP2C9 inh 57.2
CCS(=O)(=O)N1CCC(NC(=O)C2CCCCC2)CC1	none
COCCN(CC(=O)Nc1ccc(F)cc1)S(=O)(=O)c1ccc(S(=O)(=O)N2CCCC2)cc1	CYP2C9 inh 62
CCOC(=O)c1cc(-c2ccc(/C=N\n3cnnc3)o2)ccc1Cl	CYP2C9 inh 66
Fc1cccc(C2CC(c3cccc(Br)c3)Nc3nnnn32)c1 (stereo not given)	CYP2C19 inh 95, CYP2C9 inh 95
CC(=O)Nc1ccc(S(=O)(=O)NCc2ccc3[nH]c(C)cc3c2)cc1	CYP2C9 inh 85
c1ccc(COCCN2CCN(CCOCc3ccccc3)CC2)cc1	CYP2C19 inh 56.8
COc1ccc(CNC(=O)CCCOc2cc(=O)n(C)c3ccccc23)cc1	CYP2C19 inh 92, CYP2C9 inh 78
O=C(CN(c1ccc(Cl)c(C(F)(F)F)c1)S(=O)(=O)c1ccccc1)N/N=C/c1cccc2c1OCCO2	CYP2C9 inh 60
Cc1cc(C)c2c(CC(=O)Nc3nccs3)coc2c1	none
COc1cccc(N2C(=O)C3C(C2=O)C2C=CC3C23CC3)c1 (stereo not given)	none
O=C(NCCCN1CCOCC1)c1cc(-c2ccc3c(c2)OCO3)nc2ccccc12	CYP2C9 inh 54.3
O=C(CCNc1cccc(Cl)c1)c1ccco1	CYP2C19 inh 85
CC(SCc1ccccc1)C(=O)N/N=C/c1cc2c(cc1Br)OCO2 (stereo not given)	CYP2C9 inh 70
O=C1c2ccccc2C(=O)N1CCCC(=O)N1CCCc2ccccc21	CYP2C19 inh 83
CC(CC(=O)N1CCc2ccccc21)c1ccccc1 (stereo not given)	CYP2C19 inh 94
O=C(NCc1ccco1)c1cc2n(n1)C(C(F)(F)F)CC(c1ccc(F)cc1)N2 (stereo not given)	none
CCNc1oc(-c2ccc(OC)cc2)nc1S(=O)(=O)c1ccc(Br)cc1	none
CC1Cc2ccccc2N1C(=O)CN1C(=O)C(=O)N(Cc2ccccc2)C1=O (stereo not given)	none
O=C(NC(Cc1ccc(F)cc1)C(=O)O)c1ccccc1 (stereo not given)	none
Nn1cc(-c2ccccc2)nc1SCC(=O)NC1CCS(=O)(=O)C1 (stereo not given)	none
COc1ccc(CNC(=O)Oc2ccccc2)cc1Cl	CYP2C19 inh 63, CYP2C9 act 2.4
c1nc(NCCN2CCOCC2)c2sc3nc(N4CCOCC4)c4c(c3c2n1)CCC4	none
O=c1[nH]cnc2cc(Cl)ccc12	none
COc1cccc(NC(=O)C2CCCN(S(=O)(=O)c3cccc4cccnc34)C2)c1 (stereo not given)	none
CC12CC(NC(=O)N1c1cccc(C(=O)N3CCN(c4ccccn4)CC3)c1)c1ccccc1O2 (stereo not given)	CYP2C9 inh 63
CCOC(=O)C1=C(C)S/C(=C\N(C)C)C1=O	none
CN(C)S(=O)(=O)c1ccc(C(=O)Oc2cc(=O)[nH]c3ccccc23)cc1	none
COc1ccc(OCCN(C)Cc2ccccc2)cc1	CYP2C19 inh 68
O=C(NNC(=O)c1ccncc1)c1ccncc1	none
CCOC(=O)N1CCN(C(=O)Nc2ccc3nc(C)c(C)nc3c2)CC1	none
CCOc1ccc(CSC(CC(=O)O)C(=O)O)cc1 (stereo not given)	none
O=C(CCn1c(=S)[nH]c2ccccc2c1=O)N1CCOCC1	none
CC1CC(C)CN(C(=O)CCCn2c(=S)[nH]c3ccccc3c2=O)C1 (stereo not given)	CYP2C19 inh 85
Cc1cc(C)c(C)c(S(=O)(=O)ON2C(=O)c3ccccc3C2=O)c1C	none
COc1ccc(OC)c(CCNC(=O)CS(=O)(=O)Cc2nc(-c3ccccc3C)oc2C)c1	CYP2C19 inh 65.7
O=C(Cn1c(C(F)(F)F)nc2ccccc21)c1ccc(Cl)cc1	CYP2C19 inh 100
CC1CCCCN1C(=O)Cn1cc(/C=C2/C(=O)Nc3ccccc32)c2ccccc21 (stereo not given)	CYP2C9 inh 57.8
O=C(NCCN1CCOCC1)C1CC(=O)N(c2ccc(F)c(Cl)c2)C1 (stereo not given)	none
COc1cccc(/C=N/NC(=O)c2ccccc2N(Cc2ccccc2)S(=O)(=O)c2ccccc2)c1OC	CYP2C9 inh 79.7
COc1ccc2c(c1)-c1c(sn(-c3ccc(OC)c(OC)c3)c1=S)C(C)(C)N2	CYP2C9 inh 59.4
CC12CC(NC(=O)N1c1cccc(C(=O)N3CCN(c4ccccc4F)CC3)c1)c1ccccc1O2 (stereo not given)	CYP2C9 inh 79
CCn1c(SCC(=O)c2ccc(NS(=O)(=O)c3ccccc3)cc2)nnc1-c1cccs1	CYP2C9 inh 94
Cc1ccc(N(CC(=O)Nc2ccc3c(c2)OCCO3)S(=O)(=O)c2c(C)n[nH]c2C)cc1	CYP2C19 inh 62, CYP2C9 inh 74
CCCCN(CCCC)c1nc2ccccc2nc1C(C#N)C(=O)NCCCOC (stereo not given)	none
Cc1ccc(/C=C2\CCC3=C2OC(N)=C(C#N)C3c2ccc(C)cc2)cc1 (stereo not given)	CYP2C9 inh 55.9
Cc1ccc(/C=N/c2sc3c(c2C#N)CCC3)o1	none
Cc1ccc(CSCC(Nc2ccc(C(=O)O)cc2[N+](=O)[O-])C(=O)O)cc1 (stereo not given)	CYP2C9 inh 94
Cc1cccc(NC(=S)c2nc3ccccc3s2)c1	none

Compound activity deposited in PubChem BioAssay by Sanford-Burnham Center for Chemical Genomics.
